Several values for one entry are separate records, joined by “and”; a condition that tells them apart may be missing. Equal values may be shown once. The campaign covered roughly 5,500 compounds. About 2,000 (36%) were called active. Roughly 18% stayed inconclusive and do not appear here. No stated cut-off is given here; in the data, active means normalized growth mostly below about 0.91 (no sharp cut-off); inconclusive means no clear call, values can overlap the other calls; inactive means mostly above about 0.92. The list shows a part of the results.
Assay: chemical genetic growth profiling, strain panel (AID 1159580);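 further: tested at 20 µM; growth read once vehicle control cultures reached saturation at 30 °C; 1 = growth at the plate median or of vehicle wells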
Settings: S. cerevisiae deletion strains, growth OD

Measured: normalized growth

NC12CC3CC(CC(C3)C1)C2
inactive: locus YAL021C, strain ccr4, stronger effect = lower value 0.977 | locus YAL026C, strain drs2, stronger effect = lower value 0.996 | locus YAL030W, strain snc1, stronger effect = lower value 1.01 | locus YAL040C, strain CLN3, stronger effect = lower value 0.968 | locus YBL061C, strain skt5, stronger effect = lower value 1.01 | locus YBR009C, strain hhf1, stronger effect = lower value 0.99 | locus YBR021W, strain FUR4, stronger effect = lower value 0.992 | locus YBR023C, strain chs3, stronger effect = lower value 1.01 | locus YBR171W, strain sec66, stronger effect = lower value 1.01 | locus YBR229C, strain ROT2, stronger effect = lower value 1 | locus YBR231C, strain swc5, stronger effect = lower value 1.03 | locus YBR279W, strain paf1, stronger effect = lower value 0.994 | locus YCL011C, strain gbp2, stronger effect = lower value 0.985 | locus YCL016C, strain dcc1, stronger effect = lower value 0.977 | locus YCL029C, strain bik1, stronger effect = lower value 1.02 | locus YCL061C, strain MRC1 (second series), stronger effect = lower value 0.991 | locus YCL061C, strain MRC1, stronger effect = lower value 1.04 | locus YCL069W, strain vba3, stronger effect = lower value 1.01 | locus YCR088W, strain abp1, stronger effect = lower value 1.01 | locus YDL005C, strain med2, stronger effect = lower value 0.987 | locus YDL035C, strain GPR1, stronger effect = lower value 1.01 | locus YDL040C, strain nat1, stronger effect = lower value 1 | locus YDL074C, strain BRE1, stronger effect = lower value 1.02 | locus YDL101C, strain DUN1, stronger effect = lower value 1.02 | locus YDL134C, strain PPH21, stronger effect = lower value 1 | locus YDL185W, strain tfp1, stronger effect = lower value 1.02 | locus YDL192W, strain arf1, stronger effect = lower value 1.03 | locus YDR001C, strain nth1, stronger effect = lower value 0.995 | locus YDR069C, strain doa4, stronger effect = lower value 1.01 | locus YDR101C, strain arx1, stronger effect = lower value 1.03 | locus YDR137W, strain rgp1, stronger effect = lower value 1.03 | locus YDR150W, strain NUM1, stronger effect = lower value 0.992 | locus YDR159W, strain sac3, stronger effect = lower value 0.989 | locus YDR162C, strain NBP2, stronger effect = lower value 1.02 | locus YDR195W, strain ref2 1 | locus YDR297W, strain sur2, stronger effect = lower value 1.01 | locus YDR318W, strain mcm21, stronger effect = lower value 1.02 | locus YDR334W, strain swr1, stronger effect = lower value 0.994 | locus YDR335W, strain msn5, stronger effect = lower value 1.01 | locus YDR363W, strain ESC2, stronger effect = lower value 1.04 | locus YDR388W, stronger effect = lower value 1.02 | locus YDR392W, strain spt3, stronger effect = lower value 0.96 | locus YDR502C, strain sam2, stronger effect = lower value 1.01 | locus YEL003W, strain gim4, stronger effect = lower value 1.03 | locus YEL037C, strain rad23, stronger effect = lower value 0.995 | locus YEL061C, strain CIN8 (second series), stronger effect = lower value 0.998 | locus YEL061C, strain CIN8, stronger effect = lower value 1.01 | locus YER002W, strain NOP16, stronger effect = lower value 0.993 | locus YER015W, strain faa2, stronger effect = lower value 1.01 | locus YER016W, strain bim1, stronger effect = lower value 0.996 | locus YER110C, stronger effect = lower value 1.03 | locus YER111C, strain swi4, stronger effect = lower value 0.998 | locus YER155C, strain BEM2 (second series), stronger effect = lower value 1.05 | locus YER155C, strain BEM2, stronger effect = lower value 0.998 | locus YER167W, strain BCK2, stronger effect = lower value 1 | locus YFR010W, strain ubp6, stronger effect = lower value 1.01 | locus YGL078C, strain dbp3, stronger effect = lower value 1.02 | locus YGL086W, strain mad1, stronger effect = lower value 1.01 | locus YGL167C, strain pmr1, stronger effect = lower value 1 | locus YGL173C, strain kem1, stronger effect = lower value 1.03 | locus YGL227W, strain vid30, stronger effect = lower value 1 | locus YGL240W, strain doc1, stronger effect = lower value 1.04 | locus YGL248W, strain PDE1, stronger effect = lower value 1.03 | locus YGL253W, strain hxk2, stronger effect = lower value 0.98 | locus YGR078C, strain PAC10, stronger effect = lower value 0.999 | locus YGR135W, strain pre9, stronger effect = lower value 1.01 | locus YGR229C, strain SMI1, stronger effect = lower value 1.01 | locus YGR252W, strain gcn5, stronger effect = lower value 1.03 | locus YHR013C, strain ard1, stronger effect = lower value 1 | locus YHR027C, strain rpn1, stronger effect = lower value 0.996 | locus YHR030C, strain SLT2, stronger effect = lower value 1 | locus YHR079C, strain IRE1 (second series), stronger effect = lower value 1.03 | locus YHR079C, strain IRE1, stronger effect = lower value 1.02 | locus YHR094C, strain hxt1, stronger effect = lower value 1.01 | locus YHR129C, strain ARP1, stronger effect = lower value 1.01 | locus YHR142W, strain chs7, stronger effect = lower value 0.995 | locus YHR200W, strain rpn10, stronger effect = lower value 1.02 | locus YIL066C, strain RNR3, stronger effect = lower value 1.02 | locus YIL073C, strain SPO22, stronger effect = lower value 1.11 | locus YIL125W, strain kgd1, stronger effect = lower value 1.02 | locus YIR030C, strain dcg1, stronger effect = lower value 1.02 | locus YJL092W, strain hpr5, stronger effect = lower value 1.01 | locus YJL095W, strain BCK1 (second series), stronger effect = lower value 1.01 | locus YJL095W, strain BCK1, stronger effect = lower value 1.02 and 1.03 | locus YJL115W, strain asf1, stronger effect = lower value 0.999 | locus YJL129C, strain trk1, stronger effect = lower value 1.01 | locus YJL134W, strain LCB3, stronger effect = lower value 1.01 | locus YJL154C, strain vps35, stronger effect = lower value 0.998 | locus YJL164C, strain tpk1, stronger effect = lower value 0.98 | locus YJL166W, strain qcr8, stronger effect = lower value 1.04 | locus YJL168C, strain set2, stronger effect = lower value 1.02 | locus YJL187C, strain SWE1 (second series), stronger effect = lower value 1.03 | locus YJL187C, strain SWE1, stronger effect = lower value 1.01 | locus YJR043C, strain POL32, stronger effect = lower value 0.986 | locus YJR066W, strain TOR1, stronger effect = lower value 0.988 | locus YJR075W, strain HOC1, stronger effect = lower value 1.02 | locus YKL009W, strain mrt4, stronger effect = lower value 1.02 | locus YKL068W, stronger effect = lower value 1.01 | locus YKL085W, strain MDH1 (second series), stronger effect = lower value 1.01 | locus YKL085W, strain MDH1, stronger effect = lower value 1.01 | locus YKL160W, strain elf1, stronger effect = lower value 1.02 | locus YKR001C, strain vps1, stronger effect = lower value 1.01 | locus YKR026C, strain gcn3, stronger effect = lower value 1 | locus YKR091W, strain srl3, stronger effect = lower value 1 | locus YLL001W, strain dnm1, stronger effect = lower value 1.02 | locus YLL026W, stronger effect = lower value 1.01 | locus YLL041C, strain sdh2, stronger effect = lower value 0.993 | locus YLR027C, strain aat2, stronger effect = lower value 1.01 | locus YLR039C, strain RIC1, stronger effect = lower value 1.04 | locus YLR058C, strain SHM2, stronger effect = lower value 1.02 | locus YLR102C, strain apc9, stronger effect = lower value 1.02 | locus YLR113W, strain HOG1, stronger effect = lower value 1.04 | locus YLR221C, strain rsa3, stronger effect = lower value 0.986 | locus YLR258W, strain gsy2, stronger effect = lower value 0.993 | locus YLR262C, strain YPT6 (second series), stronger effect = lower value 1.03 | locus YLR262C, strain YPT6, stronger effect = lower value 1.07 | locus YLR268W, strain sec22, stronger effect = lower value 1.02 | locus YLR320W, strain mms22, stronger effect = lower value 0.977 | locus YLR330W, strain CHS5, stronger effect = lower value 1.01 | locus YLR342W, strain FKS1 (second series), stronger effect = lower value 0.997 | locus YLR342W, strain FKS1, stronger effect = lower value 1.03 | locus YLR357W, strain rsc2, stronger effect = lower value 0.993 | locus YLR370C, strain arc18, stronger effect = lower value 1 | locus YLR371W, strain rom2, stronger effect = lower value 1.02 | locus YLR384C, strain iki3, stronger effect = lower value 0.998 | locus YLR418C, strain cdc73, stronger effect = lower value 1.04 | locus YML016C, strain PPZ1, stronger effect = lower value 1.01 | locus YML032C, strain rad52, stronger effect = lower value 1.01 | locus YML120C, strain ndi1, stronger effect = lower value 1.03 | locus YML124C, strain tub3, stronger effect = lower value 1.02 | locus YMR058W, strain fet3, stronger effect = lower value 1.01 | locus YMR078C, strain ctf18, stronger effect = lower value 1.04 | locus YMR125W, strain sto1, stronger effect = lower value 0.999 | locus YMR129W, stronger effect = lower value 1 | locus YMR205C, strain PFK2, stronger effect = lower value 1.01 | locus YMR223W, strain ubp8, stronger effect = lower value 1.02 | locus YMR231W, strain pep5, stronger effect = lower value 0.999 | locus YMR307W, strain GAS1, stronger effect = lower value 0.933 | locus YNL067W, strain RPL9B, stronger effect = lower value 1.03 | locus YNL071W, strain lat1, stronger effect = lower value 0.989 | locus YNL128W, strain TEP1, stronger effect = lower value 0.983 | locus YNL153C, strain GIM3, stronger effect = lower value 1 | locus YNL175C, strain NOP13, stronger effect = lower value 0.996 | locus YNL183C, strain NPR1, stronger effect = lower value 0.972 | locus YNL197C, strain WHI3, stronger effect = lower value 0.978 | locus YNL209W, strain ssb2, stronger effect = lower value 0.989 | locus YNL224C, strain SQS1, stronger effect = lower value 1.01 | locus YNL233W, strain BNI4, stronger effect = lower value 1.02 | locus YNL248C, strain rpa49, stronger effect = lower value 0.994 | locus YNL250W, strain rad50, stronger effect = lower value 1.04 | locus YNL271C, strain bni1, stronger effect = lower value 1.03 | locus YNL298W, strain CLA4, stronger effect = lower value 1.02 | locus YNL307C, strain MCK1, stronger effect = lower value 1.03 | locus YNL322C, strain KRE1 (second series), stronger effect = lower value 0.999 | locus YNL322C, strain KRE1, stronger effect = lower value 1 | locus YNR049C, strain mso1, stronger effect = lower value 1 | locus YNR052C, strain pop2, stronger effect = lower value 1.02 | locus YOL006C, strain TOP1, stronger effect = lower value 1.1 | locus YOL012C, strain htz1 1.89 | locus YOL147C, strain pex11, stronger effect = lower value 1.03 | locus YOR001W, strain rrp6, stronger effect = lower value 1.05 | locus YOR061W, strain CKA2, stronger effect = lower value 1.02 | locus YOR069W, strain VPS5, stronger effect = lower value 1.01 | locus YOR070C, strain gyp1, stronger effect = lower value 0.99 | locus YOR080W, strain dia2, stronger effect = lower value 1.01 | locus YOR083W, strain WHI5 (second series), stronger effect = lower value 1 | locus YOR083W, strain WHI5, stronger effect = lower value 0.994 | locus YOR106W, strain vam3, stronger effect = lower value 1.04 | locus YOR136W, strain idh2, stronger effect = lower value 1.03 | locus YOR144C, strain elg1, stronger effect = lower value 1.02 | locus YOR184W, strain ser1, stronger effect = lower value 1.02 | locus YOR231W, strain MKK1, stronger effect = lower value 1.02 | locus YOR265W, strain rbl2, stronger effect = lower value 1.01 | locus YOR270C, strain vph1, stronger effect = lower value 1.03 | locus YOR290C, strain snf2, stronger effect = lower value 0.97 | locus YOR316C, strain cot1, stronger effect = lower value 1.02 | locus YPL051W, strain arl3, stronger effect = lower value 1.02 | locus YPL055C, strain LGE1, stronger effect = lower value 1.01 | locus YPL078C, strain atp4, stronger effect = lower value 1.05 | locus YPL106C, strain sse1, stronger effect = lower value 0.986 | locus YPL240C, strain hsp82, stronger effect = lower value 1.01 | locus YPL241C, strain CIN2, stronger effect = lower value 1 | locus YPL256C, strain CLN2, stronger effect = lower value 1.02 | locus YPR119W, strain clb2, stronger effect = lower value 1.02 | locus YPR141C, strain kar3, stronger effect = lower value 1.03 | locus YPR163C, strain tif3, stronger effect = lower value 1.02 | locus YPR167C, strain met16, stronger effect = lower value 1.03 | strain wtn01, stronger effect = lower value 1.01
